Experimental data taken from ChEMBL document CHEMBL1157539, “Thousands of chemical starting points for antimalarial lead identification” (Nature, 2010).

Tests used:
Assay type in all cases: functional
Plasmodium falciparum [1] = experiment: GSK_TCMDC: Inhibition of Plasmodium falciparum 3D7 in whole red blood cells, using parasite LDH activity as an index of growth. Test compounds present at 2uM
Plasmodium falciparum [2] = experiment: GSK_TCMDC: Inhibition of Plasmodium falciparum Dd2 in whole red blood cells, using parasite LDH activity as an index of growth. Test compounds present at 2uM
HepG2 = experiment: GSK_TCMDC: Percent inhibition of human HepG2 cell line. Test compounds present at 10uM.

Compound	Inhibition (Plasmodium falciparum [1]) [%]	Inhibition (Plasmodium falciparum [2]) [%]	Inhibition (HepG2) [%]
Cc1ccc(Nc2nc(C)cc(NCc3ccc(-n4ccnc4)cc3)n2)cc1	100	100	33
O=C(NCc1ccccc1)C1Cc2c([nH]c3ccc(Br)cc23)C2(CCN(Cc3ccccc3)CC2)N1 (stereo not drawn)	98	70	15
O=C(/C=C/c1ccc(Cl)c(Cl)c1)NCCCCCN1CCCC(CNC(=O)c2sc3ccccc3c2Cl)C1 (stereo not drawn)	98	0	42
CCc1cc(NC(=O)Nc2ccnc3ccccc23)ccc1OC.Cl	85	24	0
CCCCCCCNCc1c(O)ccc2c(CNCCCCCCC)c(O)ccc12.Cl	100	99	29
Cc1cc(N[C@@H](Cc2ccccc2)C(=O)NCCOc2ccccc2)nc(NCCc2cccs2)n1.O=C(O)C(F)(F)F	95	32	8
c1cc(CNC2Cc3ccc(-c4cccs4)cc3C2)cc(-n2ccnc2)c1 (stereo not drawn)	100	63	0
CCOc1ccc2ccccc2c1C(=O)Nc1cc(C)nn1-c1nc(C)cc(=O)[nH]1	93	86	28
CC(=O)Nc1nc(C(=O)Nc2cccc(-c3cccc(-c4nc5cccc(C)c5[nH]4)c3)c2)cs1	100	94	28
CC(C)(C)c1ccc(CN2CCC(CNC(=O)c3cc(-c4ccccc4)nc4ccccc34)CC2)cc1	89	36	33
C=CCn1c(SCC(=O)Nc2cc(C)ccc2OC)nc2sc(C)cc2c1=O	100	86	6
